Source: PubChem BioAssay AID1159580 (chemical genetic matrix, 2015)
Screen size: about 5,500 compounds; about 2,000 (36%) were called active. Another 18% or so got no clear call; they are omitted. No stated cut-off is given here; in the data, active means normalized growth mostly below about 0.91 (no sharp cut-off); inconclusive means no clear call, values can overlap the other calls; inactive means mostly above about 0.92. The list shows a part of the results.

Test: chemical genetic growth profiling, strain panel (AID 1159580);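 further: tested at 20 µM; growth read once vehicle control cultures reached saturation at 30 °C; 1 = growth at the plate median or of vehicle wells; lower values mean less growth of the strain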
Conditions: S. cerevisiae deletion strains, growth OD

Measured: normalized growth

Cc1ncc(CSSCc2cnc(C)c(O)c2CO)c(CO)c1O
inactive: locus YHR030C, strain SLT2, hits give low values 1.01 | locus YHR079C, strain IRE1, hits give low values 1.01 | locus YJL095W, strain BCK1, hits give low values 0.995 | locus YJR066W, strain TOR1, hits give low values 0.945 | locus YLR113W, strain HOG1, hits give low values 0.983 | locus YNL183C, strain NPR1, hits give low values 0.948 | locus YOR231W, strain MKK1, hits give low values 1.01 | locus YPL256C, strain CLN2, hits give low values 1.01
